In the library only some 7.5% were active in any assay of this set; here they are far more common.
FBPA Giardia inh: Giardia lamblia aldolase inhibition. Potency, µM (doses to about 59.6 µM), inactives show at the top dose activity, negative = inhibition, hits mostly inhibitors. AID 2451. 290,000 tested, 0.71% active. purified Giardia FBPA. A8B2U2; also: potency is read from the fitted curve at half-maximal effect; nearly all actives have a fitted effect of over 55% in size
Target sequence (A8B2U2 whole entry, looked up): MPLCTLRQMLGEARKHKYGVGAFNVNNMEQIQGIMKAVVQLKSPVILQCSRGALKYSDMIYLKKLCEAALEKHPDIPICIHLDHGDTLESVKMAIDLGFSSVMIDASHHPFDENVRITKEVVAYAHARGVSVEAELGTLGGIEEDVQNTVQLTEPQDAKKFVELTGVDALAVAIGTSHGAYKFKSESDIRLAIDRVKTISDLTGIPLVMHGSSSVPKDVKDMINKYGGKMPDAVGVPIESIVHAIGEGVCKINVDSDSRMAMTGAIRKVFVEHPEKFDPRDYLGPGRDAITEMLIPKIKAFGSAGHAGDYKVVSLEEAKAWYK
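40 nM FBPA preincubated 10 min at RT with compound (up to 57.5 uM final), then substrate plus GAPDH/TPI/NAD/arsenate coupling and diaphorase/resazurin added. Fluorescence read after 20 min at RT, 525/598 nm.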
HCV inhibitor: blocks hepatitis C virus; Potency, µM (top dose mostly 41.8 µM), without a hit: at the top dose activity change, negative = inhibition, hits mostly inhibitors; Huh7.5.1 HCVcc-Cre infection, luciferase reporter, 44 h; 340,000 tested, 3.4% active; also: potency is read from the fitted curve at half-maximal effect
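HCVcc-Cre virus at an moi near 0.5 was added right after compound to cells cultured 4 h from seeding (1,000 cells/well). Luciferase activity was determined 44 h later, 15 min after substrate addition at RT.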
Vaccinia Venus: inhibitors of vaccinia virus (Venus reporter) | Vaccinia virus Venus reporter expression, fluorescence | Potency, µM (series often up to 36.5 µM), for the others: at the top dose activity change, negative = inhibition, most hits filed as inhibitors | 330,000 tested, 0.46% active; calls by dose curve; tested in A549 cells; also: potency is read from the fitted curve at half-maximal effect; nearly all actives have a fitted effect of over 30% in size
FMDV antiviral: blocks foot and mouth disease virus; Potency, µM (titrated, usually from 57.9 µM), for the others: at the top dose activity change, negative = inhibition, usual class: inhibitors; FMDV antiviral cell-based qHTS; 410,000 tested, 1.2% active; calls by dose curve; tested in HEK293T cells; also: read-out not given here; potency is read from the fitted curve at half-maximal effect; nearly all actives have a fitted effect of over 45% in size
Vaccinia mCherry: vaccinia inhibition (mCherry reporter). Vaccinia virus mCherry reporter infection, fluorescence. Potency, µM (top dose mostly 36.5 µM), without a hit: at the top dose activity change, negative = inhibition, most hits filed as inhibitors. 310,000 tested, 0.63% active; calls by dose curve; tested in A549 cells; also: potency is read from the fitted curve at half-maximal effect; nearly all actives have a fitted effect of over 35% in size
HCMV inh: inhibitors of human cytomegalovirus. HFF cells, HCMV-luciferase reporter, 72 h; stronger effect = lower value. activity change, negative = inhibition, % at 57.5 µM. 410,000 tested, 4.5% active; in the data active = activity change below about -60%; inconclusive = no clear call, values can overlap the other calls; inactive = above about -39%
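Human foreskin fibroblasts infected with luciferase-reporter HCMV at MOI 1 PFU/cell, compounds at two doses. Luciferase measured 72 h post infection; normalized to buffer-only basal and Salinomycin (10uM) controls.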
Starred values were filed as active, the others as inactive; i = inactive; ? = inconclusive; nt = no result shown; [ ] = remark or other dose. Unless noted, calls follow the shape of the dose curve; as a rule, active = well fitted curve in the direction sought with a large enough effect; inconclusive = small, poorly fitted or top-dose-only effect, or another doubt; inactive = no such curve, though single readings can be large; an effect the other way counts as inactive or inconclusive. % is scaled to controls: 0 for no effect and ±100 for the full control effect.

SMILES	FBPA Giardia inh	HCV inhibitor	Vaccinia Venus	FMDV antiviral	Vaccinia mCherry	HCMV inh
CC(=O)N(C)C1=C(N2CCOCC2)C(=O)c2ccccc2C1=O	?	0.56µM*	nt	2.5µM*	nt	nt
O=c1[nH]c2ccccc2n1C1CCN(C(c2ccnc3ccccc23)c2nnnn2-c2ccc3c(c2)OCCO3)CC1 (stereo not given)	nt	nt	-20%	-22%	-5%	-76*
O=C(c1cnc(N2CCN(c3ccccn3)CC2)c2ccccc12)N1CCN(c2cccc(Cl)c2)CC1	5%	5µM*	?	8.9µM*	?	-94*
CCOC(=O)C1CCN(C(=O)c2ccccc2CCc2ccccc2)CC1	1%	-1%	nt	1%	nt	106
COc1ccc(NC(=O)COc2ccc(-c3nn(C)c(=O)c4ccccc34)cc2)cc1	-4%	-23%	-19%	-14%	1%	3
CCc1ccc(C(=O)CC2(O)C(=O)N(CCc3ccccc3)c3ccc(Cl)cc32)cc1 (stereo not given)	nt	nt	-29%	-11%	-27%	-28
CC(=O)N1c2c(cc(Br)cc2S(=O)(=O)NCc2ccc(C)cc2)CC1C (stereo not given)	-4%	-8%	-5%	4%	6%	-66*
COc1ccc(-c2cc(C(F)(F)F)c(C#N)c(=O)[nH]2)cc1	-3%	?	-6%	-8%	-5%	?
COc1cc(C(=O)NNC(=O)c2ccc3ccccc3n2)cc(OC)c1OC	nt	?	nt	23%	nt	46
Cc1ccccc1N1C(=O)CC1(C#N)c1ccc(OCc2ccccc2)cc1 (stereo not given)	-14%	-29%	-7%	-8%	-22%	-85*
Cc1nn(Cc2cccc(C(=O)NC34CC5CC(CC(C5)C3)C4)c2)c(C)c1Br	0%	14µM*	-17%	?	i	-39
CCCNC(=O)c1oc2ccc3c(c2c1C)C(=O)CC(C)(C)O3	1%	10µM*	nt	2%	nt	9
Cc1noc(C)c1-c1nc(CS(=O)(=O)c2ccccc2)no1	10%	24%	-2%[7.34 µM]	16%	i[7.34 µM]	-84*
COc1cc2c(cc1OC)C(C)N(S(=O)(=O)c1ccc(Cl)nc1)CC2 (stereo not given)	nt	-1%	nt	-13%	nt	-15
O=C(C[n+]1csc2ccccc21)c1ccc(I)cc1	nt	nt	-10%	nt	-12%	nt
Cn1c(C=O)c(-c2ccc3c(c2)OCCO3)c2ccccc21	nt	16µM*	-22%	-20%	?	?
CC(C)OC(=O)c1c(N)n(CC2CCCO2)c2nc3ccccc3nc12 (stereo not given)	-18%	-17%	-18%	-28%	-25%	-23
C=C1C(=O)O[C@@H]2[C@@H]1CC/C(C)=C\CC[C@@]1(C)O[C@H]21	0%[21.7 µM]	nt	nt	nt	nt	nt
COC(=O)CCN(c1ccccc1)S(=O)(=O)c1cc(-c2cc(C)no2)ccc1OC	13%	-25%	-19%	11%	-24%	-16
C[C@H](CO)N1C[C@H](C)[C@@H](CN(C)S(=O)(=O)c2cn(C)cn2)Oc2c(NS(=O)(=O)c3ccc(F)cc3)cccc2C1=O	nt	6%	-6%	13%	i	-17
O=C(COC(=O)C1(c2ccccc2)CC1)NNC(=O)c1ccccc1	nt	8%	-1%	-17%	i	1
CCCCCn1c(=O)[nH]c2cc(C(=O)N3CCN(CC)CC3)ccc2c1=O	4%	-18%	nt	-18%	nt	-25
C=CCN(CC(=O)Nc1cccnc1)S(=O)(=O)c1ccc(Cl)cc1	nt	2%	-11%	-10%	-14%	-22
Cc1[nH]c(=O)nc(NN=Cc2ccc(Cl)cc2)c1C(=O)Nc1ccc(Cl)cc1	nt	40%	-13%	-9%	i	-11
CC1CCN(c2nc3c(c(=O)n(C)c(=O)n3C)n2CCSc2nc3ccccc3s2)CC1	-3%	11µM*	nt	0%	nt	-34
SMILES	FBPA Giardia inh	HCV inhibitor	Vaccinia Venus	FMDV antiviral	Vaccinia mCherry	HCMV inh
COc1ccc(N(C(=O)c2cccc(C)c2)S(=O)(=O)c2ccc3c(c2)n(C)c(=O)n3C)cc1	nt	nt	-19%	0.028µM*	-21%	14
Cc1nc(NC(=O)c2ccco2)sc1-c1csc(Nc2ccc(Cl)cc2)n1	0%	2.5µM*	?	0%	7.9µM*	?
COc1cc(NS(=O)(=O)c2ccc(C)cc2)c2c(c1N)C(=O)c1ccccc1C2=O	nt	nt	398%	48%	64%	-26
C[C@@H]1CN([C@@H](C)CO)C(=O)c2cc(NC(=O)C3CCCCC3)ccc2O[C@@H](C)CCCCO[C@@H]1CN(C)Cc1ccncc1	nt	nt	-29%	?	i	-10
Cc1c(C(=O)N2CCN(C(c3ccccc3)c3ccccc3)CC2)oc2ccccc12	nt	?	nt	?	nt	-23
C1CCN(c2c3c(nc4nnnn24)CCCC3)CC1	nt	-3%	-4%	-23%	nt	-64*
O=c1[nH]c2cc([N+](=O)[O-])ccc2c2ccccc12	nt	-16%	-2%	-7%	-13%	-12
COc1cc2cc(CN(Cc3cccs3)C(=S)Nc3cccc(C)c3)c(=O)[nH]c2cc1OC	-2%	-1%	nt	nt	nt	nt
CCCCCn1c(=O)[nH]c2cc(C(=O)N3CCN(c4ccc(OC)cc4)CC3)ccc2c1=O	nt	nt	-15%	-23%	-16%	-20
CN(Cc1ccc(-n2cccn2)cc1)C(=O)c1cnn2c1NC(c1ccco1)CC2C(F)(F)F (stereo not given)	-5%	11µM*	-28%	25µM*	?	28
CC(=O)OC1C(=O)OCC23CCC4(C)OC4C2OC2CC(OC(=O)C=CC=CC(=O)OCCC1C)C3(C)C21CO1 (stereo not given)	nt	nt	nt	nt	nt	-96*
c1ccc2c(-c3c[nH]c4ccccc34)c3ccccc3nc2c1	-18%	?	?	-36%	-24%	-91*
CNS(=O)(=O)c1cccc(C(=O)OCCCOC(=O)c2cccc(S(=O)(=O)NC)c2)c1	nt	11µM*	-22%	0%	-24%	-17
COc1ccc(C(=O)OC(C)C(=O)NC2CCCCC2C)cc1S(=O)(=O)N1CCOCC1 (stereo not given)	nt	9%	2%	-7%	-16%	-98*
O=C1NC(=O)/C(=C/c2ccccn2)S1	-9%	-4%	-16%[7.34 µM]	32%	-1%[7.34 µM]	30
Cc1ccc(S(=O)(=O)N2CCN(Cc3cc(Br)ccc3O)CC2)cc1	nt	nt	-17%	-29%	-8%	-4
CCc1cc(C(=O)OCC(=O)NCCc2ccccc2)sc1C	nt	nt	-7%	-14%	-3%	-85*
O=C(Nc1ncc2c(n1)-c1ccccc1CC2)C1CC1	-19%	?	-23%	14%	?	-7
CC(C)CN(C(=O)CN1CC=C(c2ccccc2)CC1)c1c(N)n(CC(C)C)c(=O)[nH]c1=O	-9%	3.5µM*	6%	-5%	-9%	-39
CCOC(=O)c1ccc(NC(=O)Nc2ccc(OC)c(OC)c2)cc1	-4%	25µM*	nt	-13%	nt	?

Bioassay records deposited in PubChem by National Center for Advancing Translational Sciences (NCATS).
